# Assay results reported in publication PMC7862700, “An all-to-all approach to the identification of sequence-specific readers for epigenetic DNA modifications on cytosine”.
# Legend:
# Experiment in all cases: DAPPL (digital affinity profiling via proximity ligation, sequencing); 10 mM Tris-HCl pH 7.5, 50 mM NaCl, 1 mM DTT, 4% glycerol, room temperature, 30 min; GST-TFs on glutathione beads, 16-mer random dsDNA library, 0.1% formaldehyde crosslink after washing; high values mean tight binding
# Conditions in all cases: protein: recombinant; tags: N-terminal GST; dsDNA, one strand shown
# FLI1 = target: T1, FLI1 (Homo sapiens, UniProt Q01543 1-452)
# T1 sequence: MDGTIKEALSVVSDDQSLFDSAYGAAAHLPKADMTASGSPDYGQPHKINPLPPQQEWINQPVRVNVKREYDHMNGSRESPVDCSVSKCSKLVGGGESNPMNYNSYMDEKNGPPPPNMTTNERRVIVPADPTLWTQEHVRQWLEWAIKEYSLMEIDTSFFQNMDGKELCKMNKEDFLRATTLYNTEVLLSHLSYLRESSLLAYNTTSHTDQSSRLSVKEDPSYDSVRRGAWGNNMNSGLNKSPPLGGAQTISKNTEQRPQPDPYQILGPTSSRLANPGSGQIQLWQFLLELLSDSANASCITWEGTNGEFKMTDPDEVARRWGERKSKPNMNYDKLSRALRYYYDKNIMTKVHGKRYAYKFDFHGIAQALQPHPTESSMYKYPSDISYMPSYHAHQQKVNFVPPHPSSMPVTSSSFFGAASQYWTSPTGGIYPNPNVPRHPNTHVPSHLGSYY
# In short: (§1)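 Yeast served to express human transcription factors as GST fusions, which were then captured on glutathione beads and labelled with DNA barcodes. Pooled with a tag-only sample, they were incubated with 200 nmole of a 16-mer random double-stranded DNA library for 30 min at room temperature in Tris/NaCl/DTT/glycerol buffer, washed, crosslinked with 0.1% formaldehyde, ligated by proximity, amplified by PCR and sequenced. Dividing each hexamer's read frequency for a factor by its frequency for the tag-only sample gives the binding signal.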
# ELK1 = target: T2, ELK1 (Homo sapiens, UniProt P19419 1-428)
# T2 sequence: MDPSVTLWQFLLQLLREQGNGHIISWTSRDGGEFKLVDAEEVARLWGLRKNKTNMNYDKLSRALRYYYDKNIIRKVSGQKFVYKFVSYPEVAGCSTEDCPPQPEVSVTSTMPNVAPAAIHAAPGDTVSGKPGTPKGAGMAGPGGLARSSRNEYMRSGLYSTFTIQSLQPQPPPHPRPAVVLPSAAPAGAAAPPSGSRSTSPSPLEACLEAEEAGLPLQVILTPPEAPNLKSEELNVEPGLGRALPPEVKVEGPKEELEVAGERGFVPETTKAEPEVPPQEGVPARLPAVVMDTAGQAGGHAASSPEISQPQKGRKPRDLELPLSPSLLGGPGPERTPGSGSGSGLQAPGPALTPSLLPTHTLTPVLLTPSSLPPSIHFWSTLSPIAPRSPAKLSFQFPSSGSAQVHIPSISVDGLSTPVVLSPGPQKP
# In short: as §1
# GABPA = target: T3, GABPA (Homo sapiens, UniProt Q06546 1-454)
# T3 sequence: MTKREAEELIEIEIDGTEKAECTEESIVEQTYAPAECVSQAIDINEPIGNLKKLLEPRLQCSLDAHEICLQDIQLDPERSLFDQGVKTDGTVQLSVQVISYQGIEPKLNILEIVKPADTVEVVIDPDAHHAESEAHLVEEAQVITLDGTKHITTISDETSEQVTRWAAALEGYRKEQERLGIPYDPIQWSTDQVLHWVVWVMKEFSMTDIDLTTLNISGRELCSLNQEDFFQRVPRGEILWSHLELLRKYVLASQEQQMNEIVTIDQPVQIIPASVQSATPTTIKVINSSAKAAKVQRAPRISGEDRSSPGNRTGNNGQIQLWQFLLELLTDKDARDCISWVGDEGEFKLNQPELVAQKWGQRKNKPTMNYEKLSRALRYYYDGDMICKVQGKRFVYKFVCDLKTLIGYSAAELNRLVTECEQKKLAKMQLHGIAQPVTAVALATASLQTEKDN
# In short: as §1
# ERG = target: T4, ERG (Homo sapiens, UniProt P11308 1-479)
# T4 sequence: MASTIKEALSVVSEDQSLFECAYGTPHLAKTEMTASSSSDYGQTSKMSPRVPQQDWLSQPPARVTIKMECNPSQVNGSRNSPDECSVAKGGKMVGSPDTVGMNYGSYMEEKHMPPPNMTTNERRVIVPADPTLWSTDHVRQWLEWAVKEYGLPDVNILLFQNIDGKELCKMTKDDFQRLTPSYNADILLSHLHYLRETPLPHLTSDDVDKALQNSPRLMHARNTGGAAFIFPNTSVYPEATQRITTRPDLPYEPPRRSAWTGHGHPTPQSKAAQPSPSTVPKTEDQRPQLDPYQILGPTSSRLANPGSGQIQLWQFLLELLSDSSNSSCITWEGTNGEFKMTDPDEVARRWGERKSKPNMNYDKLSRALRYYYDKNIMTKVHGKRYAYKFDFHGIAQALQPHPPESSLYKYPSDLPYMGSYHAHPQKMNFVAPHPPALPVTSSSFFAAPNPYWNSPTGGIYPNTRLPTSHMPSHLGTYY
# In short: as §1
# ELF1 = ELF1 (Homo sapiens, UniProt P32519 1-619)
# Sequence of ELF1 (P32519 whole entry): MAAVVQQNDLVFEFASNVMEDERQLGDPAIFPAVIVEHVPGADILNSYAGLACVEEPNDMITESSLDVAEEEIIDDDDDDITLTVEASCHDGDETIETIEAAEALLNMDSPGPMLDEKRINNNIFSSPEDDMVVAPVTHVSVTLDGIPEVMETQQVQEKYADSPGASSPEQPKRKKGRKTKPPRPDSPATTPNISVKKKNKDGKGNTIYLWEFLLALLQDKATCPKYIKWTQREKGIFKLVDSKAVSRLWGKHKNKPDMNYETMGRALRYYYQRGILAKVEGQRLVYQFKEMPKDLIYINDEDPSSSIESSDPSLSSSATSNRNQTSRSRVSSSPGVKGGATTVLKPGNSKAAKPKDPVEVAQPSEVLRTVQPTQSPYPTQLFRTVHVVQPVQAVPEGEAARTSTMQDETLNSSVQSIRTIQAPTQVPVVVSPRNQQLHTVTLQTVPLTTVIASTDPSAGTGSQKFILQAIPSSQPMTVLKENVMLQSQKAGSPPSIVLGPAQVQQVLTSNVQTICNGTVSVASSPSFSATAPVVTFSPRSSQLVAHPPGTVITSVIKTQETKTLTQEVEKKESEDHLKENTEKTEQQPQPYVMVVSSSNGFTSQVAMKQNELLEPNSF
# In short: as §1
# EHF = target: T5, EHF (Homo sapiens, UniProt Q9NZC4 1-300)
# T5 sequence: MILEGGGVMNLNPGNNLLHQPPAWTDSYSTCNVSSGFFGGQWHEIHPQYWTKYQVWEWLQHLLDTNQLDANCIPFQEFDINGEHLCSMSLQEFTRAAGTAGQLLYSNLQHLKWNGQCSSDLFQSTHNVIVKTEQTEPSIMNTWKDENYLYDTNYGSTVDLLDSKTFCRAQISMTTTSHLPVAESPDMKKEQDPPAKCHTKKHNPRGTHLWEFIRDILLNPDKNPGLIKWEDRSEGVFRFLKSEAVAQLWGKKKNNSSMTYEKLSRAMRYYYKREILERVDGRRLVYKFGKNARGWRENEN
# In short: as §1
# SPI1 = SPI1 (Homo sapiens, UniProt P17947 1-270)
# In short: as §1
# SPIB = SPIB (Homo sapiens, UniProt Q01892 1-262)
# Sequence of SPIB (Q01892 whole entry): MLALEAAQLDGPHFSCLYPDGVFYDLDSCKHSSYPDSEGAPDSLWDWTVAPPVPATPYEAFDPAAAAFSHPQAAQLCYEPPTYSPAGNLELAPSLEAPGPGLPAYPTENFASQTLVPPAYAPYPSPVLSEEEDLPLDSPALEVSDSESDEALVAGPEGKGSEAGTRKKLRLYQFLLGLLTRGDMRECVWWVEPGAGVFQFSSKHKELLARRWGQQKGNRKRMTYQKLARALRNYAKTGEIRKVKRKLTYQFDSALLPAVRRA
# In short: as §1
# ELK3 = target: T6, ELK3 (Homo sapiens, UniProt P41970 1-407)
# T6 sequence: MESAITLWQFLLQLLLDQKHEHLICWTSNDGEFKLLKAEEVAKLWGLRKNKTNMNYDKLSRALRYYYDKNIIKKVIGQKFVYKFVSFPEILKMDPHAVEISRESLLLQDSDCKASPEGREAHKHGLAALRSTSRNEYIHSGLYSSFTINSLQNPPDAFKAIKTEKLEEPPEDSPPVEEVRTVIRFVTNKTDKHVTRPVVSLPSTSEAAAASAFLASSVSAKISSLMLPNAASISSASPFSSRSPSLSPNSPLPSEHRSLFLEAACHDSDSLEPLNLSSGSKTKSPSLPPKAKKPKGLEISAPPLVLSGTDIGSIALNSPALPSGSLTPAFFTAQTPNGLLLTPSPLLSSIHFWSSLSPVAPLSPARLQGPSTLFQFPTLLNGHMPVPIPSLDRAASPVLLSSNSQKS
# In short: as §1
# ELF4 = ELF4 (Homo sapiens, UniProt Q99607 1-663)
# Sequence of ELF4 (Q99607 whole entry): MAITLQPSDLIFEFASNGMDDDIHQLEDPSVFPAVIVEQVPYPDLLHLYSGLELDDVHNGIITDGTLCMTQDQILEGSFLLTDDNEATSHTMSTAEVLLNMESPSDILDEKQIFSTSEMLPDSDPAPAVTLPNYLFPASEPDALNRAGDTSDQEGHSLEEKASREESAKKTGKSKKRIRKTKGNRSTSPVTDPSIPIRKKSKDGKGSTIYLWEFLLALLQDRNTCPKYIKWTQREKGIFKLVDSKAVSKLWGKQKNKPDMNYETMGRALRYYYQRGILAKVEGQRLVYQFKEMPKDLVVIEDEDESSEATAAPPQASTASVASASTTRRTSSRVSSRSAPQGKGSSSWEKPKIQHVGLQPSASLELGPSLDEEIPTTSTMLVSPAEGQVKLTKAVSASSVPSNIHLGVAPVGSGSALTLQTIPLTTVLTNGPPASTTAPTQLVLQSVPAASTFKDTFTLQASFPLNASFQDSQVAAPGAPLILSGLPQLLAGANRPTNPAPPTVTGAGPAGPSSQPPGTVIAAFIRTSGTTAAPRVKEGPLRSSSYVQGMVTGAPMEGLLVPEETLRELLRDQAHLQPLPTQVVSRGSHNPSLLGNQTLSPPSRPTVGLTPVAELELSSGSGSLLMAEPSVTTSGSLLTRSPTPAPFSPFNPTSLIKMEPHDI
# In short: as §1
# ELK4 = target: T7, ELK4 (Homo sapiens, UniProt P28324-2 1-405)
# T7 sequence: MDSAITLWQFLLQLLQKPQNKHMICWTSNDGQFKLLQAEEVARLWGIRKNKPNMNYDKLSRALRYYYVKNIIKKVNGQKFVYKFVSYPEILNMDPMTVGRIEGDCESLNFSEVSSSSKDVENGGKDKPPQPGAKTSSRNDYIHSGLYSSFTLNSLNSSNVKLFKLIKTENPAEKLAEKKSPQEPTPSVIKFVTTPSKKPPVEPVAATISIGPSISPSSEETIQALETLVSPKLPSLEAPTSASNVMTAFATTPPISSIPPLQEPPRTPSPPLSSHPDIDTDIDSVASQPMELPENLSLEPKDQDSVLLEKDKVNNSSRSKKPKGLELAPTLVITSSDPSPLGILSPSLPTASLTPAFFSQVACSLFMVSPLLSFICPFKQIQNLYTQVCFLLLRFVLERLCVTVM
# In short: as §1
# ETV2 = target: T8, ETV2 (Homo sapiens, UniProt O00321 1-342)
# T8 sequence: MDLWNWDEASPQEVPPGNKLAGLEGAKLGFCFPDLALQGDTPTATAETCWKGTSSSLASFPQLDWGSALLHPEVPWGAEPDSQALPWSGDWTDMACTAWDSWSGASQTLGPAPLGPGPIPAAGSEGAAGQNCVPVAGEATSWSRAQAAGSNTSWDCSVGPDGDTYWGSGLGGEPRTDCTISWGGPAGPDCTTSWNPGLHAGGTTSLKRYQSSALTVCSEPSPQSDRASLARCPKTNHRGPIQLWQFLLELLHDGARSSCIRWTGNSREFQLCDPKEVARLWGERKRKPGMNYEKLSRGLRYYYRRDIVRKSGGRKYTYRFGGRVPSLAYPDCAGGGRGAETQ
# In short: as §1
# ELF3 = target: T9, ELF3 (Homo sapiens, UniProt P78545 1-371)
# T9 sequence: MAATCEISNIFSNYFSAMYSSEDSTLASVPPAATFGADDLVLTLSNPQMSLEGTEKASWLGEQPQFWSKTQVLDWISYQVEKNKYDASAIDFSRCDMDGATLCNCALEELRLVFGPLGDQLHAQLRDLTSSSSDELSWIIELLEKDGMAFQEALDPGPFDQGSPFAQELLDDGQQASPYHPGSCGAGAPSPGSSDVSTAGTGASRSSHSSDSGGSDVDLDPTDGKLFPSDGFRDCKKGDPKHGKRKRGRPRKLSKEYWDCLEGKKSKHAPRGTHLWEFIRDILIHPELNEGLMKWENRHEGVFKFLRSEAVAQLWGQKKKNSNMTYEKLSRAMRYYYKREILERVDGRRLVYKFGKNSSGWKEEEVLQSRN
# In short: as §1
# ERF = target: T10, ERF (Homo sapiens, UniProt P50548 1-548)
# T10 sequence: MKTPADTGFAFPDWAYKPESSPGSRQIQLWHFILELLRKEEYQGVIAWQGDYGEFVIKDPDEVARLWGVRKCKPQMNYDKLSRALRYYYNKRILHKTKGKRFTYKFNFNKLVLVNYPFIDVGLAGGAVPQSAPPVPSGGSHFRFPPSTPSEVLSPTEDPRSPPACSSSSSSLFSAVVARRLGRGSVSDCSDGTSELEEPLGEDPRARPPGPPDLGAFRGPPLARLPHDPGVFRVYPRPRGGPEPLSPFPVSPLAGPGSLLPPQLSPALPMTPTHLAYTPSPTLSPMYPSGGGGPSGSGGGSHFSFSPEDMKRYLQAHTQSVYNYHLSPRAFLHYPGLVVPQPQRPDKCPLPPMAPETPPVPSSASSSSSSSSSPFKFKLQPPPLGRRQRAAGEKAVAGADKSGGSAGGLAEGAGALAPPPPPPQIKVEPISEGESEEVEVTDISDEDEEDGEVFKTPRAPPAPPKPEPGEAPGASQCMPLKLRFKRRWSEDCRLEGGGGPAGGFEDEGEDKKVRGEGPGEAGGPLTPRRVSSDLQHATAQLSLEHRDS
# In short: as §1
# ETV3L = target: T11, ETV3L (Homo sapiens, UniProt Q6ZN32 1-361)
# T11 sequence: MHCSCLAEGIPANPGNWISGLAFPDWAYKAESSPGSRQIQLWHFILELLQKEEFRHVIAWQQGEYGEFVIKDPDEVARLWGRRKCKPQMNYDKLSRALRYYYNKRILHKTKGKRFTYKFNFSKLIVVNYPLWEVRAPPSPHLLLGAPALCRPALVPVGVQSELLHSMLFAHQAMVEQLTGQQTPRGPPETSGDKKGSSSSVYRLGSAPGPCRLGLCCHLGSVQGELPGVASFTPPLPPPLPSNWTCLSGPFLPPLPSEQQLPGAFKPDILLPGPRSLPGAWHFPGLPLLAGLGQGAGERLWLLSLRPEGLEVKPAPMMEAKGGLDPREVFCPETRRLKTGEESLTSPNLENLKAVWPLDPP
# In short: as §1
# ETV7 = target: T12, ETV7 (Homo sapiens, UniProt Q9Y603 1-341)
# T12 sequence: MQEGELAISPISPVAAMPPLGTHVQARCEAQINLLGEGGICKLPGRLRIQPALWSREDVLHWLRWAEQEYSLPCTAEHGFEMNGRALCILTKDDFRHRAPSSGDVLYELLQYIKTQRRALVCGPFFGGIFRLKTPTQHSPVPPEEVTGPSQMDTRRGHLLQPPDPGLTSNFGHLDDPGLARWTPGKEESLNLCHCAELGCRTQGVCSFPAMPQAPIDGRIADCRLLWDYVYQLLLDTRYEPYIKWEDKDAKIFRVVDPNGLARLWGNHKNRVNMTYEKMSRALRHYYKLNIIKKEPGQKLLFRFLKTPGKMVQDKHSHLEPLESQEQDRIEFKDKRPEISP
# In short: as §1
# ETV6 = ETV6 (Homo sapiens, UniProt P41212 1-452)
# Sequence of ETV6 (P41212 whole entry): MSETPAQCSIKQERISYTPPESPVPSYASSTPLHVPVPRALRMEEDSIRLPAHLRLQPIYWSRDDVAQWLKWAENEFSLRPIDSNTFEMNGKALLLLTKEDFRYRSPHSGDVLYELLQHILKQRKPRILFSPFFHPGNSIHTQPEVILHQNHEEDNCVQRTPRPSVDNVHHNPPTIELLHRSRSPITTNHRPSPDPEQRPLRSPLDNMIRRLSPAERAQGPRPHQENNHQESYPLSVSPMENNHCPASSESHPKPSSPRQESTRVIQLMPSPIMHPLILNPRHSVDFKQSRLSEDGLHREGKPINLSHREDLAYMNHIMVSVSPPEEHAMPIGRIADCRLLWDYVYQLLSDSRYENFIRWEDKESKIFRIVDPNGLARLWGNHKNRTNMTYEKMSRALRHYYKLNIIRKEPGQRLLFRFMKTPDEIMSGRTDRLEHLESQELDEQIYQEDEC
# In short: as §1
sequence,measurement,setting,value
TTGACG,binding signal,FLI1,"1.19 fold enrichment (6-mer frequency, TF over GST control)"
same,binding signal,ELK1,"1.16 fold enrichment (6-mer frequency, TF over GST control)"
same,binding signal,GABPA,"1.08 fold enrichment (6-mer frequency, TF over GST control)"
same,binding signal,ERG,"1.06 fold enrichment (6-mer frequency, TF over GST control)"
same,binding signal,ELF1,"1.1 fold enrichment (6-mer frequency, TF over GST control)"
same,binding signal,EHF,"1.2 fold enrichment (6-mer frequency, TF over GST control)"
same,binding signal,SPI1,"1.04 fold enrichment (6-mer frequency, TF over GST control)"
same,binding signal,SPIB,"1.11 fold enrichment (6-mer frequency, TF over GST control)"
same,binding signal,ELK3,"1.08 fold enrichment (6-mer frequency, TF over GST control)"
same,binding signal,ELF4,"1.15 fold enrichment (6-mer frequency, TF over GST control)"
same,binding signal,ELK4,"1.21 fold enrichment (6-mer frequency, TF over GST control)"
same,binding signal,ETV2,"1.23 fold enrichment (6-mer frequency, TF over GST control)"
same,binding signal,ELF3,"1.21 fold enrichment (6-mer frequency, TF over GST control)"
same,binding signal,ERF,"1.27 fold enrichment (6-mer frequency, TF over GST control)"
same,binding signal,ETV3L,"1.12 fold enrichment (6-mer frequency, TF over GST control)"
same,binding signal,ETV7,"1.19 fold enrichment (6-mer frequency, TF over GST control)"
same,binding signal,ETV6,"1.15 fold enrichment (6-mer frequency, TF over GST control)"
